High-throughput results as filed in PubChem.
Rows were chosen to be rich in hits. Some 21% of all compounds tested hit in one or more screens of this group.
Pf growth 48h: inhibits P. falciparum growth in the first generation, 48 h | actives 5.9% (n = 310,000) | AID 504832 | Potency, µM (highest dose often 28.7 µM), without a hit: at the highest dose activity change, negative = inhibition, hits mostly inhibitors | P. falciparum luciferase growth in erythrocytes, 48 h; further: potency means the concentration at half of the fitted maximal effect; on the % scale 0 is the no-effect control and ±100 the full control effect
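Compounds are pin-transferred into medium, infected erythrocytes (2% hematocrit, 0.1% parasitemia final) are added, and plates sit one parasite generation at 37 C in 5% CO2. Detection reagent is then added and luminescence measured.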
Pf growth 96h: P. falciparum growth inhibition at 96 hour, primary screen for plastid delayed-death inhibitors; AID 504834; Potency, µM (highest dose often 28.7 µM), inactives show at the highest dose activity change, negative = inhibition, most hits filed as inhibitors; actives 6.9% (n = 320,000); P. falciparum luciferase reporter growth, 96 h; further: potency means the concentration at half of the fitted maximal effect; on the % scale 0 is the no-effect control and ±100 the full control effect
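Readout is luminescence from an integrated firefly luciferase in P. falciparum. Red cells, 2% hematocrit and 0.05% parasitemia final, were cultured with compound through two parasite generations (96 hours) at 37 C, 5% CO2.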
HCMV inh: inhibitors of human cytomegalovirus; activity change, negative = inhibition, % at 57.5 µM; HFF cells, HCMV-luciferase reporter, 72 h; active compounds read low; actives 4.5% (n = 410,000); in the data active means activity change below about -60%; inconclusive means no clear call, values can overlap the other calls; inactive means above about -39%; further: on the % scale 0 is the no-effect control and ±100 the full control effect
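Cell-based, HFFs, 1000 cells/well, 16 h 37C; cpds in DMSO + HCMV-luc, MOI 1 PFU/cell; 72 h 37C; OneGlo luminescence after 5 min RT; norm. to buffer vs Salinomycin 10uM.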
CHX counter: affects cycloheximide protein synthesis inhibition readout, counter-screen. cell reporter, cycloheximide protein synthesis inhibition counterscreen. max response, %. actives 12% (n = 300,000); in the data active means max response mostly above about 13%, no sharp cut-off; inactive means mostly below about 14%; further: read at 38.3 µM for the half of the compounds with a filed dose; 0% is about no effect
HCV inh: blocks hepatitis C virus | Huh7.5.1 HCVcc-Cre infection, luciferase reporter, 44 h | Potency, µM (highest dose often 41.8 µM), without a hit: top-dose activity change, negative = inhibition, most hits filed as inhibitors | actives 3.4% (n = 340,000); further: potency means the concentration at half of the fitted maximal effect; on the % scale 0 is the no-effect control and ±100 the full control effect
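Cells seeded at 1,000/well and cultured 4 h, then compounds added followed by HCVcc-Cre virus (~0.5 moi). After 44 h further culture, luciferase substrate was added, plates held 15 min at room temperature, and luminescence read for 15 sec.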
Shiga toxin inh: blocks Shiga toxin action in Vero cells; Vero cells, Shiga toxin protein synthesis inhibition reporter; inhibition, % at 38.7 µM; actives 9.2% (n = 290,000); in the data active means inhibition mostly above about 28%, no sharp cut-off; inactive means mostly below about 43%; further: 0% is about no effect
Starred values were filed as active, the others as inactive; i = inactive; u = inconclusive; x = no result given; + = active, no number; ! = not active in a repeat; [ ] = remark or other dose. Unless noted, the call rests on the fitted dose curve; in most records, active means well fitted inhibition curve with a large enough effect; inconclusive means small, poorly fitted or top-dose-only effect, or another doubt; inactive means no such curve, though single readings can be large or run the other way.

SMILES | Pf growth 48h | Pf growth 96h | HCMV inh | CHX counter | HCV inh | Shiga toxin inh
Cc1cc(C(=O)OCC(=O)NCc2ccco2)c(C)n1-c1ccc(F)cc1 | 8.3µM* | u | u | 14 | u | 22
CCn1cc(CN2CCc3c([nH]c4ccccc34)C2c2ccc(F)c(OC)c2)c(C)n1 (stereo not given) | 12µM* | u | 3 | 3 | -24% | 4
O=C(Cc1ccccc1)N/N=C/C=C/c1ccccc1[N+](=O)[O-] | 49% | 85% | 50 | 16* | -11% | 18
O=C(c1cccc(Cl)c1)N1CCCC(C(=O)N2CCCCCC2)C1 (stereo not given) | u | 13% | -24 | 13 | 16% | -4
O=C(CC12CC3CC(CC(C3)C1)C2)NC(=S)NCc1ccco1 | 13µM* | u | 23 | 2 | u | 20
CCS(=O)(=O)N1Cc2ccccc2CC1C(=O)Nc1ncc(C)s1 (stereo not given) | i | 291% | 23 | 40* | 0% | 108*
Cc1cccc(-c2noc(-c3ccc(NCC4CCCO4)c([N+](=O)[O-])c3)n2)c1 (stereo not given) | x | x | 18 | x | x | x
Cc1ccc(S(=O)(=O)N2CCN(C(=O)c3ccc(Br)o3)CC2)c(C)c1 | 6.6µM* | u | u | -1 | -6% | -6
O=C(Nc1ccc(Cl)cc1Cl)c1ccc(Br)o1 | 42% | u | 131 | 44* | 15% | 78*
CCOC(=O)N1CCc2c(sc(NCc3cc(OC)c(OC)cc3OC)c2C(=O)Nc2ccc(OCC)cc2)C1 | x | x | 2 | x | x | x
CC(C(=O)Nc1ccccc1Cl)c1ccc([N+](=O)[O-])cc1 (stereo not given) | u | 20%[5.75 µM] | -9 | -1 | -7% | 11
Cc1cc(C)n(-c2nc3ccccc3nc2N2CCN(c3cccc(C)c3C)CC2)n1 | x | x | 15 | x | x | x
NC(=O)[C@@H]1CSSCCC(=O)N[C@@H](CCCCN=C(N)N)C(=O)NCC(=O)N[C@@H](CC(=O)O)C(=O)N[C@@H](Cc2c[nH]c3ccccc23)C(=O)N2CCC[C@H]2C(=O)N1 | 1% | 7% | x | x | x | x
Cc1cc2oc(C(=O)Nc3ccc(S(=O)(=O)N(C)c4ccccc4)cc3)cc(=O)c2cc1C | x | x | 2 | x | x | x
Cc1[nH]n(-c2ccccc2)c(=O)c1-c1ccc(Cl)cc1 | x | 2.1µM* | 2 | 12 | 17% | 10
Oc1ccccc1-c1nc(NCc2ccccc2)c2ccccc2n1 | u | u | -31 | -2 | 11µM* | -5
CCOc1cc(C(=O)NC2CCCCCCC2)cc(OCC)c1OCC | x | x | -7 | x | -21% | x
C#CCOCCOCCOCCNc1nc(N2CCN(C(=O)[C@H](Cc3ccc(O)cc3)n3cc([C@@H](N)CC(C)C)nn3)CC2)nc(N2CCN(C(=O)[C@H](Cc3ccc(O)cc3)n3cc([C@@H](N)CC(C)C)nn3)CC2)n1 | 9.3µM* | u | x | 0 | x | -9
CCOc1ccc2[nH]c(=O)c(CN(CCN3CCCC3)C(=S)Nc3ccccc3OC)cc2c1 | -17% | 33% | -2 | -5 | u | -7
COc1ccc(Nc2nc(-c3cccs3)cs2)c(OC)c1 | x | 180% | 156 | 46* | 10µM* | 106*
O=C(Nc1ccc(N2CCOCC2)cc1)c1cccc2c(Br)cccc12 | -5% | -4% | -18 | 0 | 5% | -5
COc1cc(/C=C(/C#N)c2nc3ccccc3[nH]2)ccc1OC(=O)c1ccco1 | 30% | 24% | 116 | 28* | u | 82*
O=C(NCCCN1CCOCC1)c1ccc(Sc2ccc(F)cc2)c([N+](=O)[O-])c1 | 5% | 0% | 21 | -4 | u | -5
CCCNC(=S)Nc1ccc(F)cc1F | 14% | 19% | 92 | 0 | -27% | -14
COc1ccc(C2C(C#N)=C(N)OC3=C2C(=O)CCC3)cc1Cn1nc(C)c([N+](=O)[O-])c1C (stereo not given) | 12µM* | 24% | 66 | -2 | -27% | -6
SMILES | Pf growth 48h | Pf growth 96h | HCMV inh | CHX counter | HCV inh | Shiga toxin inh
CCCn1c(SCC(=O)N(CC)CC)nnc1-c1ccncc1 | 6% | -7% | 7 | -2 | -6% | -4
CC(=O)c1sc(NC(=O)C2CCN(C(=O)c3ccc(F)cc3)CC2)nc1-c1ccccc1 | u | u | -22 | x | u | x
Cc1c(Cl)ccc(S(=O)(=O)N2CCN(C)CC2)c1Cl | x | x | 46 | x | x | x
CC1CCN(C(=O)COC(=O)Cn2cnc3ccccc32)CC1 | x | x | -67* | x | 13% | x
O=S(=O)(CC(CN1CCOCC1)N1CCOCC1)c1ccccc1 (stereo not given) | -8% | -14% | -29 | 4 | 23% | -14
CC(C)n1c(O)c(C2c3cc(Cl)ccc3Oc3[nH]c(=O)n(C(C)C)c(=O)c32)c(=O)[nH]c1=O (stereo not given) | -11% | u | x | -9 | 5µM* | -26
CSc1nc(O)c(C(c2cccc([N+](=O)[O-])c2)c2c(O)nc(SC)[nH]c2=O)c(=O)[nH]1 | -6% | -4% | 8 | -1 | 7% | -8
COc1ccc(CCNC(=O)c2ccc(Cl)cc2)cc1OC | 0% | u | 78 | -2 | u | 2
CCC(=NCc1cccnc1)c1c(O)n(Cc2ccccc2)c(=O)[nH]c1=O | -25% | u | -13 | 1 | 6% | -10
CN(C(=O)COC(=O)CNC(=O)c1sc2ccccc2c1Cl)C1CCS(=O)(=O)C1 (stereo not given) | x | x | 25 | x | 16% | x
Oc1c(C(c2ccccc2Cl)N2CCCC2)sc2nc(-c3ccco3)nn12 (stereo not given) | x | x | 15 | x | x | x
Cc1ccc(NC(=O)CCCc2c[nH]c3ccccc23)nc1 | 10% | 49% | -98* | 5 | -22% | 16
CCCCCCN1C[C@@H](n2cc(COC(=O)c3ccccc3)nn2)[C@H](O)C[C@@H]1c1ccc(Cl)cc1 | x | x | -101* | x | x | x
Nc1nc(SCCO)[nH]c(=O)c1NC(=O)c1ccc(Br)o1 | 101% | 28% | -35 | -3 | 15% | -4
COc1cccc(N2CC(NC(=O)/C=C\c3ccc4c(c3)OCO4)CC2=O)c1 (stereo not given) | x | x | -9 | x | x | x
O=c1c2ccccc2oc2ncccc12 | 70% | -98% | -9 | 55* | 10% | 57
O=C(/C=C/c1ccccc1)c1ccc2c3c(cccc13)CC2 | -96% | u | u | 30* | u | 74*
COc1ccc(C2C(C(=O)Nc3cccnc3)=C(C)Nc3nc(-c4cccs4)nn32)cc1 (stereo not given) | 12µM* | u | 124 | -2 | -11% | 3
Cc1ccccc1CC(=O)Nc1cccc(S(=O)(=O)N2CCCC2)c1 | u | -9% | -17 | x | -10% | x
Oc1ccccc1-c1cc(C(F)(F)F)nc(-c2ccccc2)n1 | u | u | -38 | -5 | -12% | -2
Cn1cncc1C#Cc1c(-c2ccc(S(C)(=O)=O)cc2)sc2ccccc12 | x | x | -29 | x | 4% | x
CC[n+]1c(C)cc2c(sc3ccccc32)c1C | u | u | -101* | 1 | u | 2
COc1ccccc1Nc1nc(-c2cccs2)cs1 | 296% | 371% | 163 | 37* | u | 77*
Cc1ccc(N(CC(=O)NCc2ccccc2Cl)S(=O)(=O)c2cccs2)cc1 | u | x | u | -7 | 7% | -23
COc1ccccc1CNC(=O)c1nn(C)c2c1CS(=O)(=O)c1ccccc1-2 | -1% | -1% | + | 7 | -13% | -4
Cc1c(C(=O)NCCc2ccc(Cl)cc2)cccc1-n1cnc2cccnc21 | x | x | 0 | x | x | x
